Assay [1] concerns the target Tyrosine-protein kinase SYK (Homo sapiens) (UniProt P43405). The settings on record: at 10 µM.
In assay [2] the target is T1, Serine/threonine-protein kinase TAO2 (Homo sapiens) (UniProt Q9UL54).
T1 sequence (whole entry): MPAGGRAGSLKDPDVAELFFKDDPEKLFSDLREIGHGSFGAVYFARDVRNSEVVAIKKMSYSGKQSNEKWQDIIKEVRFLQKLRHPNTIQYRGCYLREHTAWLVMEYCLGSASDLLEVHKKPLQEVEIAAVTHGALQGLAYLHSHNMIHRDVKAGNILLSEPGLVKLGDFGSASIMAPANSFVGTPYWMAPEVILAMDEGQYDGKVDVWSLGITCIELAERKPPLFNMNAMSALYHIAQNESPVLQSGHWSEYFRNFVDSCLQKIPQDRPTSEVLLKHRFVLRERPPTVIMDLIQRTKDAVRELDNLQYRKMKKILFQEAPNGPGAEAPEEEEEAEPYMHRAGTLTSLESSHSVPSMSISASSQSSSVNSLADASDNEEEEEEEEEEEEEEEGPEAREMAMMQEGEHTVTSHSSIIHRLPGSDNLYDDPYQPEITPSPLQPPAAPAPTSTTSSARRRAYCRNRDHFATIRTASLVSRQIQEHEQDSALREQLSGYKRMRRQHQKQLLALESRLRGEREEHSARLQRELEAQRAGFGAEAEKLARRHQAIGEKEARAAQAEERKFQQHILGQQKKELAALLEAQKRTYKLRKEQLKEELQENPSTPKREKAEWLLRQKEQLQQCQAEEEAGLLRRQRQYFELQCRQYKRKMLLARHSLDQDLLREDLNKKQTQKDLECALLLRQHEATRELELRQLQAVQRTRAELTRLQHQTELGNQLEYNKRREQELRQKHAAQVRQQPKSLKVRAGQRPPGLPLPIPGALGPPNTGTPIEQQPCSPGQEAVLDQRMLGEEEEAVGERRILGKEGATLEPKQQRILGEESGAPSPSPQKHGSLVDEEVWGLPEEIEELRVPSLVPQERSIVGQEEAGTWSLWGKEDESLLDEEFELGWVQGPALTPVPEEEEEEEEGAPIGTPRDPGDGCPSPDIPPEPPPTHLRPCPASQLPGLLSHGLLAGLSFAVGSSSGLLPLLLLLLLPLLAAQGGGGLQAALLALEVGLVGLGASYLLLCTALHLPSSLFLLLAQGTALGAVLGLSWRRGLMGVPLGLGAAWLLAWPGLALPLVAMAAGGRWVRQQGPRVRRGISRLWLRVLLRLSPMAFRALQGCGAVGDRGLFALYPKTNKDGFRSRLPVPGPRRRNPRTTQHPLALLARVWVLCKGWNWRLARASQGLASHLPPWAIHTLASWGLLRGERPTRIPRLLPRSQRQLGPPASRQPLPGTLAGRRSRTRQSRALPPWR
Conditions: at 10 µM.

For assay [3], the target named is T2, Serine/threonine-protein kinase TAO3 (Homo sapiens) (UniProt Q9H2K8).
T2 sequence (whole entry): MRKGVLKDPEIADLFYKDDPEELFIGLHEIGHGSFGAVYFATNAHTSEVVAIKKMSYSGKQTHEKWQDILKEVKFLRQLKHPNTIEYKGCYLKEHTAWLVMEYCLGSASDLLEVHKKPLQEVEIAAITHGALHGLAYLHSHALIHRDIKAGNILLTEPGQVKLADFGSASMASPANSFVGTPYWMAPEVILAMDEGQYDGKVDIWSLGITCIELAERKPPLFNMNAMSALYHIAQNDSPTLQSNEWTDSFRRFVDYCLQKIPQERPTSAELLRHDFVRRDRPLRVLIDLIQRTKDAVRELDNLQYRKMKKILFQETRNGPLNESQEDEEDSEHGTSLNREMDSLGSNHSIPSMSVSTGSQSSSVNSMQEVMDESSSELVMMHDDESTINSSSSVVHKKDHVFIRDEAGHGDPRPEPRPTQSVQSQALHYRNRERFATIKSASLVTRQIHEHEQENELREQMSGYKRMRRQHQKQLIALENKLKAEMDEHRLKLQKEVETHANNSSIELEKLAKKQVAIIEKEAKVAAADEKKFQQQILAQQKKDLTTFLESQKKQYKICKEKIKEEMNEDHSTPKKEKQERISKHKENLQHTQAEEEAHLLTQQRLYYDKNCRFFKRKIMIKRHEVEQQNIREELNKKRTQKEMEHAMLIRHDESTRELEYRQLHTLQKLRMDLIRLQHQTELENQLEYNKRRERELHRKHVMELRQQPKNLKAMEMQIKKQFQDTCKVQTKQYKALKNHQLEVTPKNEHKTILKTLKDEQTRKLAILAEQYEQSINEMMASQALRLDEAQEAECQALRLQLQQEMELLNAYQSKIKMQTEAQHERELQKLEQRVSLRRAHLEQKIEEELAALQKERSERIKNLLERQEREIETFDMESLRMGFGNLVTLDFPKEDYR
Conditions: at 1 µM.

For assay [4], the target named is T3, TGF-beta receptor type-1 (Homo sapiens) (UniProt P36897).
T3 sequence (whole entry): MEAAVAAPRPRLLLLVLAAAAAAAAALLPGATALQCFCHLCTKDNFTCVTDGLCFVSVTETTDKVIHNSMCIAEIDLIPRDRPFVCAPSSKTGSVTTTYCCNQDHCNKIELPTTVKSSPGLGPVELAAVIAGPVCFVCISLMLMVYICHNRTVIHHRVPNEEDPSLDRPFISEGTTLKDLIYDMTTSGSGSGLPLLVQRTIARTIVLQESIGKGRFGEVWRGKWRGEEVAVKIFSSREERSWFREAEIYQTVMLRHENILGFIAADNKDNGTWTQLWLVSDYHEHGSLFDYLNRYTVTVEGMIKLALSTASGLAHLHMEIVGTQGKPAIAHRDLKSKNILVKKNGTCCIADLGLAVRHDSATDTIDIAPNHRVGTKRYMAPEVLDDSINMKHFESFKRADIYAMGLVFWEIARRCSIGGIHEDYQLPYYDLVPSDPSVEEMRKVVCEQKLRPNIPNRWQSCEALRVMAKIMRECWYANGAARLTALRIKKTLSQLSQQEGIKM
Conditions: at 10 µM.

Assay [5] addresses T4, Inhibitor of nuclear factor kappa-B kinase subunit alpha (Homo sapiens) (UniProt O15111).
T4 sequence (whole entry): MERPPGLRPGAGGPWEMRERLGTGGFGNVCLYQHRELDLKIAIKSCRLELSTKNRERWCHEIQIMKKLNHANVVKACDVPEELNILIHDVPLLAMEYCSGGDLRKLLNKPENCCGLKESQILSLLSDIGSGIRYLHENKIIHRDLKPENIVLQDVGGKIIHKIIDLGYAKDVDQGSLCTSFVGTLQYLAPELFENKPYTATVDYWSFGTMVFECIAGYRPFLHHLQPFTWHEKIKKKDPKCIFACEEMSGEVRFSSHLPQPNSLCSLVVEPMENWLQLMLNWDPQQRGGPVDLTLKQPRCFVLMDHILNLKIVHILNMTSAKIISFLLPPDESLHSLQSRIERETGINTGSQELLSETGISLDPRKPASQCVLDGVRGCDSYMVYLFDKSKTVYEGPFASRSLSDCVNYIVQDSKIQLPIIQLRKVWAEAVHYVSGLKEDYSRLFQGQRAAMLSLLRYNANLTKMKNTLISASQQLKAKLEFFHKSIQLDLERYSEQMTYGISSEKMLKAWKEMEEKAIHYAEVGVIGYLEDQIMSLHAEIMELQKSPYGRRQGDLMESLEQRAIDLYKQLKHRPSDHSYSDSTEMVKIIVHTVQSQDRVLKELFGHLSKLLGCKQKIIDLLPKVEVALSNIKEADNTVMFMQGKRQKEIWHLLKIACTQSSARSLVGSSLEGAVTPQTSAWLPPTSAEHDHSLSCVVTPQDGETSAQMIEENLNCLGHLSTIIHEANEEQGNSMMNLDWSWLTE
The settings on record: at 1 µM.

The target in assay [6] is T5, Mitogen-activated protein kinase kinase kinase 7 (Homo sapiens) (UniProt O43318).
T5 sequence (whole entry): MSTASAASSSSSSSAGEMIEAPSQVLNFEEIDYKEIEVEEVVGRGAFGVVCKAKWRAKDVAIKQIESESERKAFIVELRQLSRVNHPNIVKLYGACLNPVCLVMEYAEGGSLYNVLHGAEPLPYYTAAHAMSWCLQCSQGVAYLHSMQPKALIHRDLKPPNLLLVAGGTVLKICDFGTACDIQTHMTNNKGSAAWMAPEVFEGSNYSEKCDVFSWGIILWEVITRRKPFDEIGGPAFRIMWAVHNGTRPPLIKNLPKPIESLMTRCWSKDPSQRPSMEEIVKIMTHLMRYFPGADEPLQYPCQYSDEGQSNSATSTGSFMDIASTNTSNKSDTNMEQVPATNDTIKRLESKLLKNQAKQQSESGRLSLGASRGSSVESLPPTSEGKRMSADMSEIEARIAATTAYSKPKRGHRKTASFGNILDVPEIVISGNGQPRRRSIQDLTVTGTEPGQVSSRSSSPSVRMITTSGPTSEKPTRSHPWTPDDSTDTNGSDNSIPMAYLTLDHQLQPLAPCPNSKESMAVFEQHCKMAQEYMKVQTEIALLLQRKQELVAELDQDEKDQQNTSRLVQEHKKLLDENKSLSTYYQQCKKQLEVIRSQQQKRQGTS
The settings on record: at 1 µM.

In assay [7] the target is T5, Mitogen-activated protein kinase kinase kinase 7 (Homo sapiens). Conditions: at 10 µM.
Assay [8] addresses T6, Serine/threonine-protein kinase TBK1 (Homo sapiens) (UniProt Q9UHD2).
T6 sequence (whole entry): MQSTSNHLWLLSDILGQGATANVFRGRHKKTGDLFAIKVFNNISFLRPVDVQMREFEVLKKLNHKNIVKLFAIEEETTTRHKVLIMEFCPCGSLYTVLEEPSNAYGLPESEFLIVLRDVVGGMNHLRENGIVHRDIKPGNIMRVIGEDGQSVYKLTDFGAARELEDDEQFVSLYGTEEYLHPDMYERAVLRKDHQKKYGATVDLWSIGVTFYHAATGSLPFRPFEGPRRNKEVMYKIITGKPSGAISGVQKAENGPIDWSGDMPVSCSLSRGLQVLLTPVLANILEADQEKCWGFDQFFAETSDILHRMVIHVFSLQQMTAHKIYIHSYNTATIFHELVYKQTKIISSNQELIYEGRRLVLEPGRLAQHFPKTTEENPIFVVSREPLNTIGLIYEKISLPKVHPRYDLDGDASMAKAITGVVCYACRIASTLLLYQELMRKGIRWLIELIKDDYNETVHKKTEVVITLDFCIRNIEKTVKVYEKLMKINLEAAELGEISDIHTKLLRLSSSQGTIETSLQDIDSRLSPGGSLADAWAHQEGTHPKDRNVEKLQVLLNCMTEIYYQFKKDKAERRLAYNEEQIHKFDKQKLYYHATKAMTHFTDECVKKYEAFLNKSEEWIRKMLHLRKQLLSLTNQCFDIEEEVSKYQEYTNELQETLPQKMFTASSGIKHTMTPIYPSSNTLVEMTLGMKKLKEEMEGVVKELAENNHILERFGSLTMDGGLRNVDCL
The settings on record: at 10 µM.

Assay [9] deals with T4, Inhibitor of nuclear factor kappa-B kinase subunit alpha (Homo sapiens). The settings on record: at 10 µM.

As to `O=c1c(-c2ccc(F)cc2)c(-c2ccncc2)[nH]n1-c1ccc(Cl)cc1`, the residual activity amounted to 37% in assay [1]; 77% in assay [2]; 99% in [3]; 30% in assay [4]; 131% in [5].

As for `Cc1cc(C)c(/C=C2\C(=O)Nc3ccccc32)[nH]1`, the residual activity in assay [6] was 76%; in assay [7] it was 71%; in [2], 105%; in assay [8] it was 52%; in assay [9], 73%.

The values above are taken from ChEMBL document CHEMBL2218924, “A broad activity screen in support of a chemogenomic map for kinase signalling research and drug discovery” (Biochem J, 2013).
